This is part of a sample that, as a whole, favours compounds with a hit. Of some 83,000 tested, about 20% had one in any assay.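 Method: cells in 96-well plates; compound added at one concentration; 48 h incubation; percent growth measured; values under 10 scored active.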 Activity calls are given as the source filed them.
Assays:
Experiment in all cases: NCI-60 one-dose screen, 48 h (100 = growth as untreated, 0 = no growth, -100 = all killed)
Conditions in all cases: 10 µM unless noted
[1] = test system: SR leukemia
[2] = test system: RPMI-8226 leukemia
[3] = test system: OVCAR-8 ovarian
[4] = test system: OVCAR-5 ovarian
[5] = test system: OVCAR-4 ovarian
[6] = test system: SK-OV-3 ovarian
[7] = test system: IGROV1 ovarian
[8] = test system: OVCAR-3 ovarian
[9] = test system: HS 578T breast
[10] = test system: NCI/ADR-RES ovarian

Measured: growth

CCCCCCCC/C=C\CCCCCCCC(=O)Oc1cccc2cccnc12
inactive: [1] 45.9% | [2] 297% | [3] 89.7% | [4] 104% | [5] 128% | [6] 112% | [7] 85.4% | [9] 138% | [10] 99.1%
active: [8] -2.34%

COc1cc(C2CC(=O)Nc3n[nH]c(-c4ccccc4)c32)cc(OC)c1OC (stereo not given)
inactive: [1] 31.8% | [2] 90.6% | [3] 80.1% | [4] 91.3% | [5] 88.4% | [6] 85.5% | [7] 71.4% | [8] 36% | [9] 74.8% | [10] 104%

O=C(Oc1ccc([N+](=O)[O-])cc1)c1ccc(CBr)cc1
inactive: [1] 74.7% | [2] 81.6% | [3] 96.2% | [4] 103% | [5] 111% | [6] 147% | [7] 90.7% | [8] 114% | [9] 96.7%

COc1cc(C2CC(c3ccc(Nc4nc(Nc5ccc(F)cc5)nc(Nc5ccc(Cl)cc5)n4)cc3)=NN2C(C)=O)cc(OC)c1OC (stereo not given)
inactive: [1] 45.3% | [2] 19.1% | [3] 62.5% | [4] 83.5% | [5] 77.6% | [6] 92.8% | [7] 43.5% | [8] 82.7% | [9] 75.7% | [10] 69.8%

O=C(Nc1ccccn1)[C@H](O)[C@@H](O)C(=O)N1CCOCC1
inactive: [1] 120% | [2] 106% | [3] 96.7% | [4] 118% | [5] 123% | [6] 105% | [7] 105% | [8] 107% | [9] 104% | [10] 104%

O[C@H]1CO[C@H]2[C@@H]1OC[C@@H]2Oc1ccc(Nc2nc(Nc3ccc(F)c(Cl)c3)ncc2F)cc1Cl
inactive: [1] 110% | [2] 116% | [3] 111% | [4] 105% | [5] 96.9% | [6] 110% | [7] 102% | [8] 103% | [9] 98.7%

COc1cc2c(=O)n(CCCn3ccnc3)c3c4cc5c(cc4ccc3c2cc1OC)OCO5
inactive: [1] 10.5% | [3] 15.1% | [4] 13.9% | [5] 28.6% | [7] 19.5% | [9] 32.4% | [10] 10.5%
active: [2] -31.9% | [6] -11.4% | [8] -8.36%

Cn1ccc(Cc2cnc(N)s2)n1
inactive: [1] 88.7% | [2] 101% | [3] 94.5% | [4] 106% | [5] 99.4% | [6] 99.7% | [7] 111% | [8] 106% | [9] 93.5%

C[C@@H]1C(=O)N(C[C@H](Cc2ccccc2)NC(=O)OCc2ccccc2)[C@]1(Cc1ccccc1)C(=O)OC(C)(C)C
inactive: [1] 64.4% | [2] 41.3% | [3] 66.9% | [4] 91.5% | [5] 52.4% | [6] 70.2% | [7] 69.7% | [8] 70.3% | [9] 79.4%

Clc1ccc(/C=N\N=c2\scc(-c3ccc(Cl)cc3)n2/N=C/c2ccc(Cl)cc2)cc1
inactive: [1] 93% | [2] 106% | [3] 99.5% | [4] 105% | [5] 114% | [6] 102% | [7] 103% | [8] 114% | [9] 96.5% | [10] 109%

O=C1CSC(c2ccccc2)N1c1ccccc1 (stereo not given)
inactive: [1] 88% | [2] 100% | [3] 102% | [4] 103% | [5] 104% | [6] 100% | [7] 112% | [8] 112% | [9] 86.8%

N#Cc1c(-c2ccccc2)nc(SCC2CO2)nc1N1CCOCC1 (stereo not given)
inactive: [1] 72.5% | [2] 47.9% | [3] 81.8% | [4] 60.8% | [5] 71.1% | [6] 28.1% | [7] 38.1% | [8] 61.7% | [9] 50% | [10] 76.2%

Cc1csc(NC(=O)c2sc3nc(-c4cccs4)ccc3c2N)n1
inactive: [1] 81.5% | [2] 81.1% | [3] 97% | [4] 116% | [5] 114% | [6] 96.1% | [7] 109% | [8] 111% | [9] 99.5% | [10] 94.1%

C=CCO[C@H]1CO[C@H]2[C@@H]1OC[C@@H]2Oc1ccc(Nc2ccnc(Nc3ccc(O[C@H]4CO[C@H]5[C@@H]4OC[C@@H]5OCC=C)c(Cl)c3)n2)cc1Cl
active: [1] -1.74% | [2] -32.7% | [3] -4.18% | [4] -55.7% | [5] -86.7% | [7] -94.1% | [8] -85.5% | [9] -38.6% | [10] -63.6%
inactive: [6] 115%

NC(=S)N/N=C/C(=O)O
inactive: [1] 62.9% | [2] 48.1% | [3] 81.9% | [4] 102% | [5] 75.3% | [6] 108% | [8] 26.1% | [9] 84.3% | [10] 88.7%
active: [7] -32.7%

COc1cc(-c2ncn(/C=C\c3nnco3)n2)cc(C(F)(F)F)c1
inactive: [2] 76.4% | [3] 19.8% | [4] 37.9% | [5] 15.4% | [6] 38.9% | [7] 22.3% | [9] 19.3% | [10] 27.1%
active: [1] 6.43% | [8] -20.8%

CO/C(=C1/NC(=O)C(Cc2ccc(O)c(Br)c2)N(C)C(=O)C(C)NC(=O)CCC/C=C(\C)CCC(C)OC1=O)c1ccccc1 (stereo not given)
active: [1] -25.9% | [2] -57.4% | [3] -14.6% | [4] -2.82% | [5] 0.0232% | [6] -42.2% | [7] -80% | [8] -67.5% | [9] -34% | [10] -0.469%

Cc1nc(Nc2ccc(NC(=S)Nc3ccccc3)cc2)nc2nc(SCc3ccccc3)[nH]c(=O)c12
inactive: [1] 61.8% | [2] 67% | [3] 82.4% | [4] 102% | [5] 106% | [6] 109% | [7] 65.7% | [8] 112% | [9] 105% | [10] 110%

Cc1cc(=O)[nH]c(N/N=C/c2cc(Br)ccc2O)n1
inactive: [1] 28.4% | [2] 31.2% | [3] 16.7% | [4] 39.1% | [6] 19.1% | [9] 69% | [10] 10.2%
active: [5] 7.34% | [7] -0.435% | [8] 6.58%

CCOC(=O)C1C(=O)C=C(c2cnccn2)CC1c1ccc(OC)c(OC)c1 (stereo not given)
inactive: [1] 89.6% | [2] 90% | [3] 92.3% | [4] 103% | [5] 109% | [6] 82.2% | [7] 105% | [8] 106% | [9] 99.8% | [10] 98.2%

Nc1c(-c2nc3ccc(Br)cc3c(=O)[nH]2)nnn1-c1ccccc1
active: [5] 6.63%
inactive: [1] 57.7% | [2] 92.1% | [3] 97.7% | [4] 95.8% | [6] 112% | [7] 90.3% | [8] 80.2% | [9] 91.8% | [10] 80.9%

CC(C)(O)c1cccc(F)c1
inactive: [1] 96.9% | [2] 103% | [3] 107% | [4] 99.3% | [5] 112% | [6] 135% | [7] 104% | [8] 127% | [9] 103% | [10] 102%

CCOC(=O)c1c(C)nc2c(c1N)/C(=C/c1ccc(OC)cc1)C(=O)N2Cc1ccc(F)cc1
inactive: [5] 20.9% | [9] 54.7% | [10] 15.1%
active: [1] 1.71% | [2] -17.2% | [3] 8.74% | [4] -45.2% | [6] 9.64% | [7] -9.78% | [8] -91.4%

CSc1ncc(C)c(Nc2ccc(Cl)cc2)n1
inactive: [1] 89.9% | [2] 102% | [3] 104% | [4] 112% | [5] 99.8% | [6] 126% | [7] 85.8% | [8] 111% | [9] 94.9% | [10] 98.1%

COc1ccc(-c2c(N)n[nH]c2-c2ccccc2O)cc1OC
inactive: [1] 53.9% | [2] 52.8% | [3] 68.3% | [4] 92.2% | [5] 94.7% | [6] 84.1% | [7] 94.6% | [8] 108% | [9] 91.7% | [10] 98.2%

C[C@@H]1C(=O)N(C[C@@H](Cc2ccccc2)NC(=O)OCc2ccccc2)[C@]1(Cc1ccccc1)C(=O)OCc1ccccc1
active: [5] 1.48%
inactive: [1] 16.6% | [2] 19.6% | [3] 40.2% | [4] 69.1% | [6] 54.5% | [7] 57.4% | [8] 43.3% | [9] 55.2% | [10] 21%

CCOC(=O)c1c(C)nc2c(c1N)/C(=C/c1cc(OC)c(OC)c(OC)c1)C(=O)N2c1ccc(OC)cc1
inactive: [1] 12.4% | [3] 37.7% | [4] 85.7% | [5] 87% | [6] 105% | [7] 33.6% | [8] 42.1% | [9] 95.1% | [10] 34.7%
active: [2] -6.44%

From PubChem BioAssay (NCI)
